# PubChem BioAssay (Tox21)
# Unmarked numbers belong to inactive results. Records with an inconclusive call do not appear. Entries that show only a call come without a potency. The source made the active and inactive calls. The call rests on the fitted dose curve; in most records, active means well fitted curve in the direction sought with a large enough effect in the repeat runs; inconclusive means weak or mixed curves; inactive means no such curve, though single readings can be large; an effect the other way counts as inactive or inconclusive.
# Columns and labels:
# [1] = qHTS RealTime-Glo MT Cell Viability Assay in HepG2 cells - 40 hour (AID 1224870); further: nearly all actives have a fitted effect of over 50% in size
# In short: (§1)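 Real-time viability: cells seeded at 600 per well together with NanoLuc and cell-permeant prosubstrate, compounds added after 5 h incubation. Luminescence tracked at 0, 8, 16, 24, 32 and 40 h of exposure.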
# [2] = A CellTox Green Cytotoxicity Assay to monitor cytotoxicity in HEK293 cells - 40 hour (AID 1224871); further: nearly all actives have a fitted effect of over 45% in size
# In short: (§2)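 Fluorescence intensity, read at 0, 8, 16, 24, 32 and 40 h of compound treatment, reflected dye binding to DNA of dead HEK293 cells; compounds (23 nL, DMSO) were added 5 h after plating cells with reagent.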
# [3] = qHTS RealTime-Glo MT Cell Viability Assay in HepG2 cells - 8 hour (AID 1224873); further: nearly all actives have a fitted effect of over 55% in size
# In short: as §1
# [4] = qHTS RealTime-Glo MT Cell Viability Assay in HEK293 cells - 40 hour (AID 1224874); conditions: RealTime-Glo luminescence; max response: stronger effect = lower value; further: nearly all actives have a fitted effect of over 50% in size; further: potency means the concentration at half of the fitted maximal effect
# In short: (§3)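 Viable HEK293 cells reduce a cell-permeant prosubstrate; the product diffuses out and is consumed by NanoLuc in the medium to give light. Compounds went in after a 5 h incubation and plates were read over the treatment course.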
# [5] = A CellTox Green Cytotoxicity Assay to monitor cytotoxicity in HEK293 cells - 24 hour (AID 1224875); further: series mostly up to about 77 µM; nearly all actives have a fitted effect of over 45% in size
# In short: as §2
# [6] = A CellTox Green Cytotoxicity Assay to monitor cytotoxicity in HepG2 cells - 16 hour (AID 1224876); further: nearly all actives have a fitted effect of over 45% in size
# In short: (§4)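 Using 1536-well format, dye-containing HepG2 suspension was seeded, allowed 5 h at 37 C/5% CO2, dosed by pintool with compounds, positive and negative controls, and imaged for fluorescence across 40 h.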
# [7] = qHTS RealTime-Glo MT Cell Viability Assay in HepG2 cells - 32 hour (AID 1224877); further: nearly all actives have a fitted effect of over 55% in size
# In short: (§5)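 HepG2 cells were seeded at 600 cells/well together with NanoLuc luciferase and a cell-permeant prosubstrate, preincubated 5 h at 37 C/5% CO2, then pin-dosed with compounds in DMSO. Nonlytic luminescence from viable cells was read at each time point.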
# [8] = A CellTox Green Cytotoxicity Assay to monitor cytotoxicity in HepG2 cells - 24 hour (AID 1224878); further: nearly all actives have a fitted effect of over 45% in size; further: potency means the concentration at half of the fitted maximal effect
# In short: as §4
# [9] = A CellTox Green Cytotoxicity Assay to monitor cytotoxicity in HepG2 cells - 40 hour (AID 1224879); further: nearly all actives have a fitted effect of over 40% in size; further: potency means the concentration at half of the fitted maximal effect
# In short: as §4
# [10] = qHTS RealTime-Glo MT Cell Viability Assay in HEK293 cells - 0 hour (AID 1224880)
# In short: as §3
# [11] = A CellTox Green Cytotoxicity Assay to monitor cytotoxicity in HEK293 cells - 32 hour (AID 1224881); further: nearly all actives have a fitted effect of over 40% in size
# In short: as §2
# [12] = A CellTox Green Cytotoxicity Assay to monitor cytotoxicity in HepG2 cells - 0 hour (AID 1224882); further: nearly all actives have a fitted effect of over 35% in size
# In short: as §4
# [13] = A CellTox Green Cytotoxicity Assay to monitor cytotoxicity in HepG2 cells - 32 hour (AID 1224883); further: nearly all actives have a fitted effect of over 50% in size; further: potency means the concentration at half of the fitted maximal effect
# In short: as §4
# [14] = A CellTox Green Cytotoxicity Assay to monitor cytotoxicity in HEK293 cells - 8 hour (AID 1224884); further: nearly all actives have a fitted effect of over 35% in size
# In short: as §2
# [15] = qHTS RealTime-Glo MT Cell Viability Assay in HepG2 cells - 16 hour (AID 1224885); further: nearly all actives have a fitted effect of over 50% in size
# In short: as §5
# [16] = qHTS RealTime-Glo MT Cell Viability Assay in HEK293 cells - 8 hour (AID 1224887); further: nearly all actives have a fitted effect of over 50% in size; further: potency means the concentration at half of the fitted maximal effect
# In short: as §3
# [17] = A CellTox Green Cytotoxicity Assay to monitor cytotoxicity in HEK293 cells - 16 hour (AID 1224888); further: nearly all actives have a fitted effect of over 35% in size
# In short: as §2
# [18] = qHTS RealTime-Glo MT Cell Viability Assay in HepG2 cells - 0 hour (AID 1224889); further: nearly all actives have a fitted effect of over 50% in size
# In short: as §5
# [19] = qHTS RealTime-Glo MT Cell Viability Assay in HEK293 cells - 16 hour (AID 1224872); further: nearly all actives have a fitted effect of over 50% in size; further: potency means the concentration at half of the fitted maximal effect
# In short: (§6)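 HEK293 cells were seeded at 600 cells/well together with NanoLuc luciferase and cell-permeant prosubstrate, preincubated 5 h at 37 C/5% CO2, then given compound in DMSO by pintool. Luminescence from viable-cell prosubstrate reduction was read repeatedly over 40 h.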
# [20] = qHTS RealTime-Glo MT Cell Viability Assay in HEK293 cells - 24 hour (AID 1224886); further: nearly all actives have a fitted effect of over 50% in size; further: potency means the concentration at half of the fitted maximal effect
# In short: as §6
compound,measurement,setting,value
CCCC(=O)OCc1ccccc1,Potency,[1],inactive
same,Potency,[2],inactive
same,outcome,[3],inactive
same,max response,[4],5.95%
same,Potency,[5],inactive
same,Potency,[6],inactive
same,Potency,[7],inactive
same,Potency,[8],inactive
same,Potency,[9],inactive
same,Potency,[10],inactive
same,Potency,[11],inactive
same,Potency,[12],inactive
same,Potency,[13],inactive
same,Potency,[14],inactive
same,outcome,[15],inactive
same,Potency,[16],inactive
same,Potency,[17],inactive
same,Potency,[18],inactive
COc1ccc(/C=C/c2cc(OC)cc(=O)o2)cc1,Potency,[1],inactive
same,Potency,[2],inactive
same,outcome,[3],inactive
same,Potency,[4],8.92 µM (active)
same,Potency,[5],inactive
same,Potency,[6],inactive
same,Potency,[7],inactive
same,Potency,[8],inactive
same,Potency,[9],inactive
same,Potency,[10],inactive
same,Potency,[11],inactive
same,Potency,[12],inactive
same,Potency,[13],inactive
same,Potency,[14],inactive
same,outcome,[15],inactive
same,Potency,[16],inactive
same,Potency,[17],inactive
CCCCOC(=O)CC#N,Potency,[1],inactive
same,Potency,[2],inactive
same,Potency,[19],inactive
same,outcome,[3],inactive
same,Potency,[5],inactive
same,Potency,[6],inactive
same,Potency,[7],inactive
same,Potency,[8],inactive
same,Potency,[9],inactive
same,Potency,[10],inactive
same,Potency,[12],inactive
same,Potency,[13],inactive
same,outcome,[15],inactive
same,Potency,[16],inactive
same,Potency,[17],inactive
same,Potency,[18],inactive
O=C(NC1CCN(CCc2c[nH]c3ccccc23)CC1)c1ccccc1,Potency,[1],inactive
same,Potency,[2],inactive
same,Potency,[19],9.52 µM (active)
same,outcome,[3],inactive
same,Potency,[5],inactive
same,Potency,[6],inactive
same,Potency,[7],inactive
same,Potency,[8],inactive
same,Potency,[9],inactive
same,Potency,[11],inactive
same,Potency,[12],inactive
same,Potency,[13],inactive
same,Potency,[14],inactive
same,outcome,[15],inactive
same,Potency,[20],8.49 µM (active)
same,Potency,[16],9.52 µM (active)
same,Potency,[17],inactive
same,Potency,[18],inactive
CC(C)(Cc1c[nH]c2ccccc12)NCC(O)COc1ccccc1C#N (stereo not given),Potency,[1],inactive
same,Potency,[2],inactive
same,Potency,[19],16.9 µM (active)
same,outcome,[3],inactive
same,Potency,[5],inactive
same,Potency,[6],inactive
same,Potency,[7],inactive
same,Potency,[10],inactive
same,Potency,[11],inactive
same,Potency,[12],inactive
same,Potency,[14],inactive
same,outcome,[15],inactive
same,Potency,[20],9.52 µM (active)
same,Potency,[16],7.56 µM (active)
same,Potency,[17],inactive
same,Potency,[18],inactive
Nc1nc(Cl)nc2c1ncn2[C@H]1C[C@H](O)[C@@H](CO)O1,Potency,[1],inactive
same,Potency,[2],inactive
same,Potency,[19],inactive
same,outcome,[3],inactive
same,Potency,[5],inactive
same,Potency,[6],inactive
same,Potency,[7],inactive
same,Potency,[8],inactive
same,Potency,[9],inactive
same,Potency,[10],inactive
same,Potency,[11],inactive
same,Potency,[12],inactive
same,Potency,[13],inactive
same,outcome,[15],inactive
same,Potency,[16],inactive
same,Potency,[17],inactive
same,Potency,[18],inactive
Cc1cc(N)n(-c2ccccc2)n1,Potency,[1],inactive
same,Potency,[2],inactive
same,Potency,[19],inactive
same,outcome,[3],inactive
same,Potency,[5],inactive
same,Potency,[6],inactive
same,Potency,[7],inactive
same,Potency,[8],inactive
same,Potency,[9],inactive
same,Potency,[11],inactive
same,Potency,[12],inactive
same,Potency,[13],inactive
same,Potency,[14],inactive
same,Potency,[20],inactive
same,Potency,[16],inactive
same,Potency,[17],inactive
same,Potency,[18],inactive
CC1=C(C)C(=O)C(C(CCCCCC(=O)O)c2ccccc2)=C(C)C1=O (stereo not given),Potency,[1],inactive
same,Potency,[2],inactive
same,outcome,[3],inactive
same,max response,[4],3.36%
same,Potency,[5],inactive
same,Potency,[6],inactive
same,Potency,[7],inactive
same,Potency,[8],inactive
same,Potency,[9],inactive
same,Potency,[10],inactive
same,Potency,[11],inactive
same,Potency,[12],inactive
same,Potency,[13],inactive
same,Potency,[14],inactive
same,outcome,[15],inactive
same,Potency,[20],inactive
same,Potency,[16],10.7 µM (active)
same,Potency,[17],inactive
CCC1=C(C)CN(C(=O)NCCc2ccc(S(=O)(=O)NC(=O)NC3CCC(C)CC3)cc2)C1=O (stereo not given),Potency,[1],inactive
same,Potency,[2],inactive
same,outcome,[3],inactive
same,max response,[4],-23%
same,Potency,[5],inactive
same,Potency,[6],inactive
same,Potency,[7],inactive
same,Potency,[8],inactive
same,Potency,[9],inactive
same,Potency,[10],inactive
same,Potency,[11],inactive
same,Potency,[12],inactive
same,Potency,[13],inactive
same,Potency,[14],inactive
same,outcome,[15],inactive
same,Potency,[20],inactive
same,Potency,[16],inactive
same,Potency,[17],inactive
same,Potency,[18],inactive
Oc1ccc(Oc2ccccc2)cc1,Potency,[1],inactive
same,Potency,[19],14.7 µM (active)
same,outcome,[3],inactive
same,Potency,[4],14.7 µM (active)
same,Potency,[5],inactive
same,Potency,[7],inactive
same,Potency,[8],36.9 µM (active)
same,Potency,[9],36.9 µM (active)
same,Potency,[10],inactive
same,Potency,[12],inactive
same,Potency,[13],36.9 µM (active)
same,Potency,[14],inactive
same,outcome,[15],inactive
same,Potency,[16],16.5 µM (active)
same,Potency,[17],inactive
same,Potency,[18],inactive
COc1ccc(C(=O)c2ccc(C)cc2)c(O)c1,Potency,[1],inactive
same,Potency,[2],inactive
same,outcome,[3],inactive
same,Potency,[5],inactive
same,Potency,[6],inactive
same,Potency,[7],inactive
same,Potency,[8],inactive
same,Potency,[9],inactive
same,Potency,[10],inactive
same,Potency,[11],inactive
same,Potency,[12],inactive
same,Potency,[13],inactive
same,Potency,[14],inactive
same,Potency,[17],inactive
same,Potency,[18],inactive
Clc1ccccc1-c1nc(-c2ccncc2)no1,Potency,[1],inactive
same,Potency,[2],inactive
same,outcome,[3],inactive
same,Potency,[5],inactive
same,Potency,[6],inactive
same,Potency,[7],inactive
same,Potency,[8],inactive
same,Potency,[10],inactive
same,Potency,[11],inactive
same,Potency,[12],inactive
same,Potency,[13],inactive
same,Potency,[14],inactive
same,Potency,[16],inactive
same,Potency,[17],inactive
same,Potency,[18],inactive
C[C@]12CCC(=O)C=C1[C@@H]1C[C@@H]1[C@H]1[C@@H]3[C@@H]4C[C@@H]4[C@@]4(CCC(=O)O4)[C@@]3(C)CC[C@@H]12,Potency,[1],inactive
same,Potency,[2],inactive
same,outcome,[3],inactive
same,Potency,[5],inactive
same,Potency,[6],inactive
same,Potency,[7],inactive
same,Potency,[8],inactive
same,Potency,[9],inactive
same,Potency,[10],inactive
same,Potency,[11],inactive
same,Potency,[12],inactive
same,Potency,[13],inactive
same,Potency,[14],inactive
same,outcome,[15],inactive
same,Potency,[16],inactive
same,Potency,[17],inactive
same,Potency,[18],inactive
CC(C)CC(C)(C)C,Potency,[1],inactive
same,outcome,[3],inactive
same,max response,[4],-17.8%
same,Potency,[6],inactive
same,Potency,[7],inactive
same,Potency,[8],inactive
same,Potency,[12],inactive
same,Potency,[13],inactive
same,Potency,[14],inactive
same,outcome,[15],inactive
O=c1c2ccccc2oc2ccccc12,Potency,[1],inactive
same,outcome,[3],inactive
same,max response,[4],-17.5%
same,Potency,[5],inactive
same,Potency,[6],inactive
same,Potency,[7],inactive
same,Potency,[8],inactive
same,Potency,[9],inactive
same,Potency,[10],inactive
same,Potency,[12],inactive
same,Potency,[13],inactive
same,Potency,[14],inactive
same,outcome,[15],inactive
same,Potency,[20],inactive
same,Potency,[17],inactive
same,Potency,[18],inactive
